Shown are actives, neighbours in structure and some others; about 3.2% of the full set was active somewhere.
KDM4E inh = blocks human JMJD2E demethylase activity | JMJD2E catalytic domain, FDH-coupled NADH fluorescence (FDH is formaldehyde dehydrogenase) | 230,000 compounds, 1.6% hits | Potency, µM (titrated, usually from 57.1 µM), for the others: at the top dose activity change, negative = inhibition, most hits filed as inhibitors | B2RXH2; active = well fitted inhibition curve with a large enough effect, not every such curve was filed as active; inconclusive = small, poorly fitted or top-dose-only effect, or another doubt; inactive = no such curve, though single readings can be large or run the other way;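 also: potency is read from the fitted curve at half-maximal effect; 0% = wells with enzyme and -100% = buffer wells without enzyme; nearly all actives have a fitted effect of over 50% in size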
Target sequence (B2RXH2 1-337 limits assumed): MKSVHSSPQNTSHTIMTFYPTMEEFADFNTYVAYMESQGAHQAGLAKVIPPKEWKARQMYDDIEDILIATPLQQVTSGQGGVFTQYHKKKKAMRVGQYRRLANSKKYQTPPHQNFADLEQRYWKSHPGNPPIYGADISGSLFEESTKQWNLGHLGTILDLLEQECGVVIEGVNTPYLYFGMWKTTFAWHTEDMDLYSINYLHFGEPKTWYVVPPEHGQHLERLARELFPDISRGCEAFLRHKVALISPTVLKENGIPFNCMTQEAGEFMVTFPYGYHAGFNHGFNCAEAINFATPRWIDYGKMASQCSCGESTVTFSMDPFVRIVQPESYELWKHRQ
Tau fibril ThT = inhibitors of human tau fibril formation, thioflavin T binding. 270,000 compounds, 2.1% hits. recombinant tau K18 P301L, heparin-induced fibrillization, ThT fluorescence. Potency, µM (highest dose often 57.4 µM), for inactives: top-dose activity, negative = inhibition, hits mostly inhibitors; also: potency is read from the fitted curve at half-maximal effect; % is scaled to controls: 0 for no effect and ±100 for the full control effect; nearly all actives have a fitted effect of over 55% in size
Target sequence (P10636 561-689 P618L limits assumed): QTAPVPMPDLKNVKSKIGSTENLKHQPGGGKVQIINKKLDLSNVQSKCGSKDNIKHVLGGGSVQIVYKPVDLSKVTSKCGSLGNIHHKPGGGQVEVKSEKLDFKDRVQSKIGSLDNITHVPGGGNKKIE
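Recombinant human tau K18 fragment […] carrying P301L, 15 uM unlabeled plus 0.24 uM Alexa 594-labeled, was fibrillized with 20 uM heparin in 100 mM sodium acetate pH 7 for 6 hr at 37 C; 30 uM ThT fluorescence read after 1 hr.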
CBFb RUNX1 block = inhibitors of human CBF-beta and RUNX1 interaction; Q01196+Q13951; AlphaScreen CBFb-His/RUNX1-biotin binding, biochemical; Potency, µM (top dose mostly 59.8 µM), without a hit: at the highest dose activity, negative = inhibition, hits mostly inhibitors; 230,000 tested, under 10 active; AID 1477; also: % of control where 0% means no effect
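Compounds were screened at multiple concentrations against a preformed CBF-beta(His)/RUNX1(biotin) complex (30 nM of each) for 15 min at room temperature, followed by 90 min with nickel and streptavidin beads and AlphaScreen reading.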
Tau fluor counter = counter-screen for tau fibril formation inhibitors; 280,000 compounds, 0.93% hits; tau K18 P301L (four-repeat tau fragment) Alexa594 fluorescence, heparin fibrillization; Potency, µM (highest dose often 57.7 µM), for inactives: at the top dose activity change, negative = decrease; also: potency is read from the fitted curve at half-maximal effect; % is scaled to controls: 0 for no effect and ±100 for the full control effect; nearly all actives have a fitted effect of over 55% in size
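Human K18 P301L tau (15 uM unlabeled plus 0.24 uM Alexa 594-labeled, final) in 100 mM sodium acetate pH 7 was mixed with compound and 20 uM heparin and incubated 6 hr at 37 C.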
Tau fibril FP = blocks human tau fibril formation measured by polarization | P10636 | K18 P301L tau heparin fibrillization, Alexa594 FP, 6 h | Potency, µM (top dose mostly 57.7 µM), inactives show top-dose activity, negative = inhibition, hits mostly inhibitors | 280,000 compounds, 0.39% hits | AID 1468; also: potency is read from the fitted curve at half-maximal effect; % is scaled to controls: 0 for no effect and ±100 for the full control effect; nearly all actives have a fitted effect of over 55% in size
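Steps: dispense K18 P301L tau (15 uM plus 0.24 uM Alexa 594 tracer, final) in pH 7 sodium acetate; add compound; add heparin (20 uM final); incubate 6 hr, 37 C; add ThT (30 uM final); after 1 hr ambient, read FP.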
LMNA splice mod = changes lamin A minigene splicing in HeLa cells | Potency, µM (titrated, usually from 46.1 µM), inactives show top-dose ratio change, negative = inhibition, hits mostly inhibitors | 200,000 compounds, 0.01% hits | HeLa LMNA splicing GFP/RFP minigene ratio, 48 h; active = well fitted inhibition curve with a large enough effect in the signal ratio, with a control signal flat, not every such curve was filed as active; inconclusive = small, poorly fitted or top-dose-only effect, or effect the other way, or a change in a side signal; the % refers to the signal ratio; also: potency is read from the fitted curve at half-maximal effect; % is scaled to controls: 0 for no effect and ±100 for the full control effect
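S3 HeLa stable clones carrying a lamin A-EGFP splicing minigene plus DsRed2 were seeded at 600 cells/well in Opti-MEM with 2% FBS, pin-dosed and incubated 48 h at 37°C. Acumen cytometry (488 nm) gave the GFP/RFP total-intensity ratio.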
The depositor's hits bear a star; ? = inconclusive; . = no result shown; ! = a repeat was not active; [ ] = dose if it differs, or a comment. Unless noted, calls follow the shape of the dose curve; as a rule, active = well fitted curve in the direction sought with a large enough effect; inconclusive = small, poorly fitted or top-dose-only effect, or another doubt; inactive = no such curve, though single readings can be large; an effect the other way counts as inactive or inconclusive.

SMILES	KDM4E inh	Tau fibril ThT	CBFb RUNX1 block	Tau fluor counter	Tau fibril FP	LMNA splice mod
N#C/C(=C\c1ccc(-c2ccc(Br)cc2)o1)C(=O)Nc1ccccc1O	.	-8%	.	-9%	-4%	.
CCOc1ccc2nc(Cl)c(C3CC(c4ccc(OC)cc4)=NN3S(C)(=O)=O)cc2c1 (stereo unspecified)	.	-8%	.	?	35µM*	.
CCN1/C(=C/c2ccc3cc(C)ccc3[n+]2CC)Sc2cc(C)ccc21	?	14µM*	-24%	?	?	?
O=C(CNc1cccc2ccccc12)N/N=C/c1ccccn1	?	?	-19%	?	-1%	.
Oc1ccccc1/C=N/Nc1cccc2cccnc12	?	?	-3%	13µM*[quencher]	15%	-2%
O=[N+]([O-])c1ccc(O)c2ncccc12	?	?	?	-18%	?	?
Oc1ccc(N=Nc2ccc(Br)cc2)c(O)c1	16%	3.5µM*	?	?	2%	.
COc1ccccc1N1C(=O)C(Cl)=C(Nc2ccccc2O)C1=O	?	13µM*	-22%	?	28µM*	.
COc1ccc(Br)cc1CNc1ccc(O)cc1	?	13µM*	?	?	25µM*	-5%
Cc1cccc(NS(=O)(=O)c2ccc3c(c2)[C@H]2C=CC[C@H]2[C@@H](c2ccc(F)cc2)N3)c1	.	?	.	5.6µM*[quencher]	-8%	.
C/C(=N\OCc1nc2ccccc2c(=O)n1/N=C/c1cc([N+](=O)[O-])ccc1O)c1ccccc1	?	.	-22%	14µM*[quencher]	-5%	.
CC/C=C\C/C=C\C/C=C\CCCCCCCC(=O)O	?	28µM*!	?	-15%	?	?
Cc1ccc(NC(=O)C(=O)c2cc(C)n(-c3ccc(F)cc3)c2C)cc1C	.	9%	.	4%	7%	.
O=C(/C=C/c1cccs1)Nc1scc(-c2ccccc2)c1C(=O)O	5µM*	?	-10%	-7%	5%	-2%[9.22 µM]
C[C@@H]1C[C@](C)(C(=O)c2ccc3c(c2)OCO3)C=C1c1ccc2c(c1)OCO2	-4%	-8%	11%	-11%	-2%	.
Clc1ccc(Nc2c(-c3ccccc3Cl)nc3ccc(Cl)cn23)cc1	.	0%	.	-20%	6%	.
Nn1cnnc1N/N=C\c1ccc(-c2ccccc2[N+](=O)[O-])o1	4.5µM*	7.9µM*	-6%	?	?	?
COc1ccccc1N1CCN(CC(O)COc2c(OC)cccc2OC)CC1 (stereo unspecified)	-8%	20µM*	2%	?	?	0%
C/C(=N\NC(=O)c1ccc(C)cc1C)c1ccc2c(c1)Nc1ccccc1S2	-1%	14µM*	-1%	18µM*[quencher]	?	?
Cc1cc(=O)n2[nH]c(N)c(N=Nc3ccccc3F)c2n1	2%	11µM*	-14%	-5%	10%	?
COC(=O)c1cc(NC(=O)c2ccc(OC)cc2)c(=O)oc1C	-4%	?	11%	-6%	2%	6%[46 µM]
CCc1ccc(-c2nc(CS(=O)CC(=O)NCCc3ccc(Cl)cc3)c(C)o2)cc1 (stereo unspecified)	.	-15%	.	-1%	11%	?
CN1CCN(Cc2cc(COCc3ccccc3)c3cccnc3c2O)CC1	8.9µM*	?	?	-16%	13%	?
Cc1cc(=O)n2[nH]c(=O)c(N=Nc3ccccc3)c2[nH]1	-6%	14µM*	-10%	-13%	7%	11%
O=C1/C(=C/c2ccc([N+](=O)[O-])cc2)C=C(c2ccccc2)N1c1ccc(O)cc1	-7%	5.6µM*	-17%	11µM*[quencher]	-5%	-5%
SMILES	KDM4E inh	Tau fibril ThT	CBFb RUNX1 block	Tau fluor counter	Tau fibril FP	LMNA splice mod
Cc1ccc(NC(=O)CSc2nc3ccc(NC(=O)c4cccs4)cc3s2)cc1	.	2%	.	?	?	11%[46 µM]
Cc1cc(C)nc(/N=c2/ssnc2Cl)c1	0%	4µM*	-2%	-21%	8.9µM*	2%
O=C(CSc1cccc[n+]1[O-])c1cc2ccccc2o1	32µM*	11%	1%	11%	-2%	2%
CCCCC1=CC2=C(c3ccco3)C(=O)C(C)(OC(=O)c3ccc(OC)cc3)C(=O)C2=CN1Cc1ccccc1 (stereo unspecified)	16µM*!	13µM*!	?	2%[11.6 µM]	5%[11.6 µM]	-20%[9.22 µM]
CCCCN1C(=O)/C(=C(/C#N)C(=O)N2CCCC2)c2ccccc21	3%	?	3%	-7%	-12%	.
COCCN=c1scc(-c2cc(OC)ccc2OC)n1/N=C/c1c[nH]c2ccccc12	?	?	?	7.9µM*[quencher]	-10%	-29%
CCCCc1nc2c(c3c1C[C@H](C)OC3)CN(S(=O)(=O)CCCC)CC2	3%[11.4 µM]	-1%[11.5 µM]	4%[13.1 µM]	-7%[11.6 µM]	-4%[11.6 µM]	9%[9.22 µM]
O=c1cnnc(N/N=C/c2ccccn2)[nH]1	3.5µM*	.	-27%	-1%	4%	.
Cc1cc(/C=C2\SC(=S)NC2=O)cc(C)c1O	9%	?	-15%	-16%	4%	?
Cc1c(NC(=O)/C(C#N)=C/c2ccc(-c3cc(Cl)ccc3Cl)o2)c(=O)n(-c2ccccc2)n1C	13%	?	-30%	-10%	?	?
Oc1ccc(N=Cc2cc(Br)c(N3CCOCC3)o2)cc1	0%	3.2µM*	6%	?	?	-7%
O=C(Nc1ccccc1Cl)C1CCN(c2nc3ccccc3[nH]2)CC1	.	-6%	.	1%	8%	-2%[46 µM]
COc1cccc(C(=O)NCCc2sc(-c3cccc(C)c3)nc2C)c1	.	?	.	-27%	5%	23%[46 µM]
Cc1cccc(C2c3[nH]c4ccccc4c3CCN2C(=O)c2ocnc2C)n1 (stereo unspecified)	22µM*	-3%	3%	9%[2.34 µM]	-6%[2.34 µM]	0%[46 µM]
Cc1cc(N2CCOCC2)ccc1/C=C1\SC(=O)N(C(C)C)C1=O	11%	?	2%	?	15%	-3%
CCCN1CCC(=NNc2ccc(S(=O)(=O)N3CCOCC3)cc2[N+](=O)[O-])CC1	2%	0%	3%	-11%	4%	?
